# GPR151 ag: activators of human GPR151, primary screen, cell-based, PathHunter beta-arrestin, luminescence; activation, % at 11.2 µM; 1% of 650,000 active; G-protein coupled receptor 151 (Homo sapiens), Q8TDV0; PathHunter beta-arrestin GPR151 cells; AID 1508602, 2020; in the data active = activation above about 4.9%
# Target sequence (Q8TDV0 whole entry, looked up): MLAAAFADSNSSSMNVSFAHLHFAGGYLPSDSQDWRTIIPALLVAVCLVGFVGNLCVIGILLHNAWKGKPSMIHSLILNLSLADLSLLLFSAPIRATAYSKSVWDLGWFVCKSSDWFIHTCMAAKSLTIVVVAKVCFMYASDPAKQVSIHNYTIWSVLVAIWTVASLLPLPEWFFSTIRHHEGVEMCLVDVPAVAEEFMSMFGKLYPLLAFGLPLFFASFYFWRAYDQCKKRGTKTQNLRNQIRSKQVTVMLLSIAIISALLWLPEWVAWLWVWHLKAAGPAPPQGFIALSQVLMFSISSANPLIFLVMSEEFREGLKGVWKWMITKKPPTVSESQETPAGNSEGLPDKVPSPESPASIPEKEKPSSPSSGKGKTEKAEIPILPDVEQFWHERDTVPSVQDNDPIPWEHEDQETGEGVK
# TEAD-YAP block: TEAD-YAP interaction inhibition, primary screen, TEAD-YAP interaction inhibitor project, luminescence, HEK-TIYL cells | TEAD-Gal4/YAP UAS-luciferase luminescence | inhibition, % at 9.12 µM | 1.4% of 640,000 active; in the data active = inhibition above about 32%
# MITF inh: MITF inhibitors, primary screen, biochemical, AlphaScreen, human; AlphaScreen MITF homodimerization, bead proximity signal; inhibition, % at 2.6 µM; 0.91% of 650,000 active; AID 1259374, 2018; in the data active = inhibition above about 50%
# FBW7 act: FBW7 E3 ligase activators, primary screen, biochemical, AlphaScreen, human. F-box/WD repeat-containing protein 7 (Homo sapiens), Q969H0. AlphaScreen FBW7–phospho-cyclin E peptide binding, activator screen. normalized activity (activation), % at 26.1 µM. 0.13% of 650,000 active; in the data active = normalized activity above about 1.9%;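 also: purified mutant Fbw7 with reduced substrate affinity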
# Hits are given with their value; 0 = inactive. Shown are actives, neighbours in structure and some others; about 3.5% of the full set was active somewhere.
SMILES,GPR151 ag,TEAD-YAP block,MITF inh,FBW7 act
O=C(Cc1ccccc1)NCC(=O)OCc1ccc(Cl)cc1,0,0,0,0
O=C(C1CC12CCN(Cc1nc3ccccc3[nH]1)CC2)N1CCN(c2ccccc2)CC1 (stereo not drawn),0,0,0,0
Cc1ccc(-c2nc(N)sc2-c2ccc([N+](=O)[O-])cc2)cc1,0,37,0,0
CN(Cc1ccon1)C(=O)CC1C(=O)NCCN1C1Cc2ccccc2C1 (stereo not drawn),0,0,0,0
COc1cccc(C(=O)N(CC(=O)Nc2sc(C)c(C)c2C(N)=O)C2CCCC2)c1,0,41,0,0
COc1ccc(CNC(=O)c2cnn3c(C)c(Cc4cccc(Cl)c4)c(C)nc23)cc1,0,0,0,0
Cc1ccccc1NC(=O)CN1CCN(Cc2ccccc2)CC1,0,0,0,0
COc1cccc(NC(=O)CSc2nc3cc4c(cc3cc2C#N)OCCO4)c1,0,45,0,0
CC(C)OCCCNC(=O)c1ccc(CN2CCc3ccccc3C2)cc1,0,0,0,2.0
COc1ccc(-c2cc(C(=O)N/N=C\c3ccc(N(C)C)cc3)[nH]n2)cc1,0,45,0,0
c1ccc(CN2CCC(NCc3ccc(N4CCOCC4)cc3)CC2)cc1,0,0,68.1,0
O=c1cc2oc3cc(O)c(O)cc3c(-c3cccc(Cl)c3Cl)c-2cc1O,0,0,102,0
O=C1CCCN1CCCNc1nc(Nc2ccc3ncccc3c2)nc2c1ncn2-c1ccsc1,0,52,0,0
Cc1ccc(OCC(=O)Nc2ccccn2)c(C)c1,0,96,0,0
CCOc1ccc(C(=O)Nc2ccc3c(c2)CC(=O)N3CC)cc1,0,0,0,0
NC(=O)c1c(NC(=O)c2nc3ccccc3s2)sc2c1CCCCC2,0,62,0,0
COc1cccc(S(=O)(=O)NCc2ccc(C(=O)Nc3cccnc3)cc2)c1,0,50,0,0
CC1Cc2ccccc2N1S(=O)(=O)c1ccccc1F (stereo not drawn),0,0,0,0
O=C(O)c1c(CNCc2ccccc2)c2ccccc2n1Cc1ccc(F)cc1Cl,0,0,0,0
Cc1ccccc1NC(=O)c1c(Cl)nc(Cl)c(Cl)c1Cl,0,64.2,0,0
COCCCn1c(=O)[nH]c2ncc(-c3ccc(N4CCN(C)CC4)cc3)nc21,0,0,0,0
CCOC(=O)CNC(=S)Nc1ccc(S(N)(=O)=O)cc1,0,0,0,0
Cc1cc(=O)[nH]c(N/N=C/c2cc(Br)ccc2O)n1,0,0,65,0
NC(=O)c1ccc2nc(-c3ccccc3)sc2c1,0,73,0,0
Cc1ccccc1C(=O)NC(C)c1nnc2n1CCN(Cc1cccc(F)c1F)CC2 (stereo not drawn),0,0,0,0
SMILES,GPR151 ag,TEAD-YAP block,MITF inh,FBW7 act
Cc1ccc(-n2c(O)c(/C=N/c3ccccn3)c(=O)[nH]c2=O)cc1,0,0,0,0
CCOC(=O)c1c(NC(=O)C(C)Sc2nnc(CNC(=O)c3cccc(C)c3)n2-c2ccccc2OC)sc2c1CCC2 (stereo not drawn),0,0,0,0
Cc1cc(=O)[nH]c(N/N=C/c2cc3c4c(c2O)CCCN4CCC3)n1,0,86,0,0
Cc1nc2ccc(Nc3nccc(-c4cncc(N5CCOCC5)c4)n3)cc2o1,0,0,0,0
COc1ccccc1Oc1nnnn1-c1ccc(C(=O)O)cc1,0,0,0,0
CCC(=O)/C=C1/Sc2ccc(OC)cc2N1CC,0,0,0,0
c1ccc(COc2ccccc2OCCCCNCCN2CCOCC2)cc1,0,0,0,0
COc1ccc2oc(-c3ccccc3Cl)cc(=O)c2c1,0,48.5,0,2.6
O=C(Nn1c(-c2cccc([N+](=O)[O-])c2)nc2ccccc2c1=O)c1ccc(Br)cc1,0,0,0,0
O=C(Cn1c(-c2nnco2)cc2ccccc21)OCc1ccccc1,0,0,0,0
O=C(NC(=S)NNC(=O)c1cc2ccccc2cc1O)c1ccco1,0,35,0,0
CCOc1ccc(CN2CCN(Cc3cccs3)C(CCO)C2)cc1 (stereo not drawn),0,0,0,0
CCS(=O)(=O)N1CCN(Cc2cccc(C)c2)CC1,0,0,0,0
O=C(c1cc(Cc2ccccc2)no1)N1CCSCC1,0,0,0,0
CCOC(=O)c1c(NC(=O)C2C3C=CC(C3)C2(C)C(=O)O)sc2c1CCCC2 (stereo not drawn),0,39.8,60.0,0
COc1cc(C2CC(=O)Nc3c2ccc2ccccc32)c(Br)c(OC)c1OC (stereo not drawn),0,59.0,0,0
O=c1c2c3c(sc2n2nnnc2n1-c1ccccc1)CCCC3,0,0,0,0
CC(=O)Nc1ccc(Nc2nc(-c3c(C)nn(C)c3C)nc3c2ncn3-c2ccsc2)cc1,0,43.9,0,0
CCc1c(C)nc2ncnn2c1N1CCCC(C(=O)Nc2nnc(C)s2)C1 (stereo not drawn),0,48,0,0
CC(Oc1ccccc1F)C(=O)Nc1cccc(-c2ccc(N3CCOCC3)nn2)c1 (stereo not drawn),0,42,0,0
CCSC1=C(C#N)C(c2cccs2)C(C(=O)Nc2ccccc2C)C(C)(O)N1 (stereo not drawn),0,0,0,0
Cc1cc(C)n2nc(S(=O)(=O)Cc3ccccc3)nc2n1,0,0,0,0
C1=C(N2CCCC2)CCCC1=[N+]1CCCC1,0,42,0,0
O=C(/C=C/c1cccs1)NCC1CCN(C(=O)/C=C/c2cccs2)CC1,0,0,0,0
COc1ccc(SCCC(=O)Nc2nc3ccccc3s2)cc1,0,0,0,0
SMILES,GPR151 ag,TEAD-YAP block,MITF inh,FBW7 act
O=C1N(c2ccccc2)C[C@@H]2C[C@@H](c3cc4ccccc4o3)N3CCC[C@@]123,0,65,0,0
NCCCC[C@@H]1NC(=O)[C@@H]2C[C@H](NCc3sc4ccccc4c3Cl)CN2C1=O,0,33.5,0,0
COc1ccc(OC/C(O)=C(\C#N)c2nc3ccccc3[nH]2)cc1,0,0,0,0
O=C(NCCOc1ccccc1)c1cccc(-c2ccccc2)n1,0,0,0,0
CC(=O)C1=C(c2ccc(C(C)(C)C)cc2)N(C(C)=O)n2c(C)nnc2S1,0,39,0,0
CC(=O)N(C1=C(N2CCN(C)CC2)C(=O)c2ccccc2C1=O)c1cccc(F)c1,0,88,0,0
COc1cc(OC)c(OC)cc1CN(C)C1CCN(C)CC1,0,0,0,0
Cc1ccnc(NC(=O)COc2ccc(Br)cc2Cl)c1,0,92.9,0,0
Cn1c(=O)c2c(nc3n(Cc4ccco4)c(-c4ccc(Cl)cc4)cn23)n(C)c1=O,0,0,0,0
COc1ccc(Cc2cnc(NC(=O)COc3ccccc3Cl)s2)cc1,0,58,0,0
CCOC(=O)/C=C/C(=O)Nc1cc(Cl)c(Cl)cc1Cl,0,58,0,0
CN1CC=C(/C=C/C2=Cc3ccccc3OC2)CC1,0,75,0,0
Cc1ccc(NC(=O)CN2C(=O)C(C)(C)Oc3ccc(C(=O)NC4CCCC4)cc32)cc1,0,0,0,0
Cc1ccc(-n2ncc3c(SCC(N)=O)ncnc32)c(C)c1,0,0,0,0
Cc1ccc(CCC(=O)Nc2ncc(Cc3ccccc3Cl)s2)o1,0,56,0,0

# Screening data from PubChem BioAssay.
